# Shown are actives, neighbours in structure and some others; about 12% of the full set was active somewhere.
# Sfp PPTase inh = qHTS Assay for Inhibitors of Bacillus subtilis Sfp phosphopantetheinyl transferase (PPTase) | actives 3.5% (n = 310,000) | 4'-phosphopantetheinyl transferase ffp (Bacillus subtilis), Q9F4F7 | Biochemical Sfp PPTase activity, qHTS | Potency, µM, for the others: largest response in the series, negative = inhibition, most hits filed as inhibitors;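 further: the enzyme is Sfp with the accession as filed and its product quenches rhodamine fluorescence; potency means the concentration at half of the fitted maximal effect; 0% = enzyme reaction without inhibitor and -100% = no enzyme wells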
#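 Sfp 15 nM + cpd, 15 min RT; start w/ rhodamine-CoA 5 uM, BHQ-2-YbbR 12.5 uM (final); 50 mM Hepes pH 7.6, 10 mM MgCl2, 0.01% NP-40, 0.01% BSA; read 525/598 nm at 0 and 30 min.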
# L3MBTL1 inh = qHTS Assay for the Inhibitors of L3MBTL1; Lethal(3)malignant brain tumor-like protein 1 (Homo sapiens), Q9Y468; AlphaScreen L3MBTL1–H3K9me1 peptide binding; Potency, µM (series often up to 57.1 µM), for the others: top-dose activity, negative = inhibition, actives largely listed as inhibitors; actives 0.66% (n = 230,000); AID 485360, 2010; further: potency means the concentration at half of the fitted maximal effect; on the % scale 0 is the no-effect control and ±100 the full control effect; nearly all actives have a fitted effect of over 60% in size
# Target sequence (Q9Y468 whole entry, looked up): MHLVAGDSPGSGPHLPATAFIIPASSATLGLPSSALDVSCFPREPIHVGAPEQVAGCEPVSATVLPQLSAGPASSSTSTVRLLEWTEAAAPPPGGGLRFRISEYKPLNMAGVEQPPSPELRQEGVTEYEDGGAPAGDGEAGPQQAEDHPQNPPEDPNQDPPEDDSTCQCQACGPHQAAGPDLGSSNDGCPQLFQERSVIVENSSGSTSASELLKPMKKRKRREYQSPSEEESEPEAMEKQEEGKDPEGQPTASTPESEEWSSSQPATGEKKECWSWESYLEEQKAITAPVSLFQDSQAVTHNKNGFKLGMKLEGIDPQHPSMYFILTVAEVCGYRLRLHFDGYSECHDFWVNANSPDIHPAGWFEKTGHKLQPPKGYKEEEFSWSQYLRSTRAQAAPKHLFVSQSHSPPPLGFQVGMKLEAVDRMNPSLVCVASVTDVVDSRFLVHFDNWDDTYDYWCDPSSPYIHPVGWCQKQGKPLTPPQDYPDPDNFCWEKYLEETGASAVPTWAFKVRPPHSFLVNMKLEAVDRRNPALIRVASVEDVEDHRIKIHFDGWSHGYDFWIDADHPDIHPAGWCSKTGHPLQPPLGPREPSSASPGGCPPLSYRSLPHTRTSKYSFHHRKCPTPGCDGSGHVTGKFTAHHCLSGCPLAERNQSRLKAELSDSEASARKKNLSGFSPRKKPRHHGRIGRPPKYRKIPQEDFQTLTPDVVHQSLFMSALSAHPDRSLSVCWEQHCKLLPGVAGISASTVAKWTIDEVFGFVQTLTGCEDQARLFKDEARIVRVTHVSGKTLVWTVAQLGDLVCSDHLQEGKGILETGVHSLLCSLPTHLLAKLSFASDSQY
#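 First, the protein-peptide complex forms for 30 min at room temperature (L3MBTL1 50 nM, biotinylated H3K9me1 peptide 75 nM). Next, compounds are pin-transferred and incubated 30 min. Finally, AlphaScreen beads are added and read after 30 min.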
# G9a inh = qHTS Assay for Inhibitors of Histone Lysine Methyltransferase G9a; Histone-lysine N-methyltransferase EHMT2 (Homo sapiens), Q96KQ7; Potency, µM (doses to about 102 µM), for inactives: at the top dose activity, negative = inhibition, actives largely listed as inhibitors; G9a H3K9 monomethylation, AlphaScreen, 2 h; actives 8.8% (n = 350,000); further: potency means the concentration at half of the fitted maximal effect; on the % scale 0 is the no-effect control and ±100 the full control effect; nearly all actives have a fitted effect of over 75% in size
#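 Quantitative HTS format: methyltransferase activity on a biotin-tagged H3K9 peptide is measured by AlphaScreen, using a rabbit anti-monomethyl-H3K9 antibody with streptavidin donor and anti-IgG acceptor beads. Final levels are 20 nM enzyme, 500 nM peptide, 20 uM SAM; 2 h RT.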
# BAZ2B block = qHTS Assay for Inhibitors of BAZ2B; Bromodomain adjacent to zinc finger domain protein 2B (Homo sapiens), Q9UIF8; AlphaScreen BAZ2B-H3K14Ac peptide displacement; Potency, µM (top dose mostly 114 µM), inactives show at the highest dose activity change, negative = inhibition, most hits filed as inhibitors; actives 4.4% (n = 360,000); AID 504333, 2011; further: potency means the concentration at half of the fitted maximal effect; on the % scale 0 is the no-effect control and ±100 the full control effect; nearly all actives have a fitted effect of over 60% in size
#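 Compounds, titrated to a top concentration of 110 uM, were incubated 30 min at room temperature with preformed BAZ2B/acetyl-K14 H3 peptide complex (50 nM each). Proximity signal was measured by AlphaScreen after 20 min with beads.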
# JMJD2A Tudor inh = qHTS Assay for Inhibitors of JMJD2A-Tudor Domain | actives 4.4% (n = 390,000) | Potency, µM (titrated, usually from 114 µM), inactives show at the top dose activity change, negative = inhibition, most hits filed as inhibitors | Lysine-specific demethylase 4A (Homo sapiens), O75164 | AID 504339, 2011 | AlphaScreen JMJD2A-Tudor / H3K4me3 peptide binding; further: potency means the concentration at half of the fitted maximal effect; on the % scale 0 is the no-effect control and ±100 the full control effect; nearly all actives have a fitted effect of over 50% in size
# HP1b chromo inh = HTS for Inhibitors of HP1-beta Chromodomain Interactions with Methylated Histone Tails; actives 0.56% (n = 390,000); AID 540317, 2011; Potency, µM (highest dose often 114 µM), for the others: top-dose activity change, negative = inhibition, hits mostly inhibitors; Chromobox protein homolog 1 (Homo sapiens), P83916; AlphaScreen HP1-beta / biotin-H3K9me3 peptide binding; further: potency means the concentration at half of the fitted maximal effect; nearly all actives have a fitted effect of over 70% in size
#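 Compound inhibition of the preformed complex between 50 nM HP1-beta and 50 nM biotinylated H3K9me3 peptide was read by AlphaScreen. Buffer was PBS pH 7.4 with 0.01% Tween-20. Incubations ran 30 min at room temperature, with 10 ug/mL donor/acceptor beads.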
# Sfp inh conf = Confirmation qHTS Assay for Inhibitors of Bacillus subtilis Sfp phosphopantetheinyl transferase (PPTase). shares compounds with Sfp PPTase inh. Sfp PPTase enzymatic assay, qHTS titration. Potency, µM (doses to about 114 µM), inactives show top-dose activity change, negative = inhibition, most hits filed as inhibitors. actives 79% (n = 380). AID 2701, 2010;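 further: potency means the concentration at half of the fitted maximal effect; plate controls were uninhibited Sfp reaction for no effect and no enzyme control for full effect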
# Sfp PPTase gel = Gel-Based Assay for Inhibitors of Bacillus subtilis Sfp phosphopantetheinyl transferase (PPTase); shares compounds with Sfp PPTase inh; purified Sfp, gel-based phosphopantetheinylation read-out; Potency, µM, hits mostly inhibitors; actives 20% (n = 210); AID 2707, 2010;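 active means potency below 100 µM; inconclusive means dose-dependent response but potency above 100 µM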;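 further: band intensities scaled against SCH202676 control wells before curve fitting; potency is an IC50 for inhibitors of Sfp transfer activity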
# * = called active by the depositor; i = inactive; ? = inconclusive; nt = no result shown; ! = repeats disagree; [ ] = dose if it differs, or a comment. Unless noted, the call rests on the fitted dose curve; in most records, active means well fitted curve in the direction sought with a large enough effect; inconclusive means small, poorly fitted or top-dose-only effect, or another doubt; inactive means no such curve, though single readings can be large; an effect the other way counts as inactive or inconclusive.
SMILES,Sfp PPTase inh,L3MBTL1 inh,G9a inh,BAZ2B block,JMJD2A Tudor inh,HP1b chromo inh,Sfp inh conf,Sfp PPTase gel
c1ccc(CCc2nn3c(Cn4cnc5ccccc54)nnc3s2)cc1,10µM*,-2%,4µM*,-24%,?,-33%,13µM*,nt
CC(=O)NCc1cccc(CNC(C)=O)n1,11%,1%,-1%[12.7 µM],12%,-19%,18%,nt,nt
Cc1ccc(/C(C#N)=C\c2ccc(N3CCOCC3)o2)cc1,1.4µM*,-9%,2.5µM*,79µM*,56µM*,?,13µM*,i
Cc1ccc(C(=O)CC(=O)c2ccccc2C)c(O)c1,4%,nt,43%,7%,5%,20%,nt,nt
CCCN1C(=O)C(=O)c2cc(C)ccc21,nt,-3%,nt,nt,-9%,30%,nt,nt
O=C(OCC(=O)C12CC3CC(CC(C3)C1)C2)c1ccc(O)cc1O,nt,-16%,-38%,?,?,-16%,nt,nt
CC(C)(C)C(=O)OCOP(=O)(COCCn1cnc2c(N)ncnc21)OCOC(=O)C(C)(C)C,56µM*,nt,6.3µM*,nt,nt,nt,?,?
COc1cc(OC)cc(C(=O)NNC(=S)Nc2ccc(S(N)(=O)=O)cc2)c1,-8%,53%,-20%[59 µM],8%,-30%,2%,nt,nt
CCc1nc2ccccc2c(=O)n1/N=C/c1ccc(Cl)cc1,nt,nt,nt,nt,14%,29%,nt,nt
O=C(O)COCc1nc2ccccc2s1,25µM*,nt,50µM*,-25%,-2%,59%,-13%,?
CCOC(=O)c1ccccc1NC(=O)Cn1c(=O)n(-c2cccc(C)c2)c(=O)c2c1c1cc(C)ccc1n2C,nt,nt,3%[59 µM],2%,-13%,1%,nt,nt
COc1ccc(CN(Cc2ccccc2)C(=O)COC(C)=O)cc1COc1ccc(NC(C)=O)cc1,nt,nt,nt,nt,-31%,9%,nt,nt
CC(=O)O[C@@]12CO[C@@H]1C[C@H](O)[C@@]1(C)C(=O)[C@H](O)C3=C(C)[C@@H](OC(=O)C(O)[C@@H](NC(=O)OC(C)(C)C)c4ccccc4)C[C@@](O)([C@@H](OC(=O)c4ccccc4)[C@H]21)C3(C)C (stereo not given in full),6.3µM*,nt,0%[12.7 µM],nt,nt,nt,15µM*,i
O=C(N/N=C/c1ccc(N2CCCCC2)o1)C(O)(c1ccccc1)c1ccccc1,8.9µM*,-9%,13µM*,-28%,nt,nt,37µM*,nt
NC(=O)C1CCCN(C(=O)c2cccc(S(=O)(=O)N3CCCCCC3)c2)C1 (stereo not given),nt,-2%,5%[59 µM],-32%,-9%,28%,nt,nt
Cc1cc(NC(=O)CN2C(=O)CC(c3ccco3)Sc3ccccc32)no1 (stereo not given),2.5µM*,-18%,13µM*,-30%,?,-11%,15µM*,i
COC(=O)[C@@]1(Cc2ccc(F)cc2)[C@H]2c3cc(C(=O)N(C)C)n(Cc4ccccn4)c3C[C@H]2CN1C(=O)c1ccccc1,-28%,-14%,?,?,-35%,18%,nt,nt
COc1ccc(C(=O)NCN2CCN(c3ccccc3)CC2)cc1OC,nt,3%,0%[12.7 µM],10%,-11%,27%,nt,nt
COC(=O)Oc1nsnc1N1CCOCC1,13µM*,7%,2.8µM*,-5%,89µM*,?,11µM*,nt
NC(=O)c1c(NC(=O)C2CCCO2)sc2c1CCCC2 (stereo not given),1.3µM*,-4%,3.2µM*,-29%,?,?,13µM*,nt
COC(=O)c1cc(=O)c(O)c2c(O)c(O)ccc2c1,32µM*,nt,nt,nt,nt,nt,9.4µM*,i
CCOc1ccc(-n2c(SCc3ccc(C(=O)OC)o3)nc3c([nH]c4ccccc43)c2=O)cc1,nt,nt,-1%[59 µM],-3%,-16%,16%[57 µM],nt,nt
N#C/C(=C/c1ccc(N2CCOCC2)o1)c1ccc(Cl)cc1,0.71µM*,-6%,?,45µM*,56µM*,-26%,13µM*,nt
COc1cc(C2=CCN(C(C)=O)CC2)ccc1OC(C)=O,nt,nt,nt,nt,-15%,43%,nt,nt
Cc1ccc(-c2nc3cnccn3c2Nc2c(C)cccc2C)o1,0.5µM*,8%,45µM*,13%,?,?,4.2µM*,i
SMILES,Sfp PPTase inh,L3MBTL1 inh,G9a inh,BAZ2B block,JMJD2A Tudor inh,HP1b chromo inh,Sfp inh conf,Sfp PPTase gel
COC(=O)c1ccccc1-c1ccc(C=O)o1,14%,5%,-44%,4%,-3%,27%,nt,nt
CCOc1ccc(C(=O)c2cn(CC(=O)Nc3ccc(OC)cc3)c3cc4c(cc3c2=O)OCO4)cc1,nt,nt,-5%[59 µM],-6%,-20%,12%,nt,nt
Cc1c(Cc2ccccc2)sc(NC(=O)c2ccco2)c1C(N)=O,-9%,4%,5%[59 µM],8%,-19%,14%,nt,nt
O=C(COC(=O)/C=C/c1ccc2c(c1)OCO2)NCc1ccccc1,nt,-1%,19%[59 µM],-3%,-18%,47%,nt,nt
CCN(CC)S(=O)(=O)c1ccc2c(c1)nc(CCC(=O)O)n2C,20µM*,-2%,25µM*,-19%,-15%[11.4 µM],15%,47µM*,nt
CN1CCCC[C@@H]1CCN1c2ccccc2Sc2ccc(S(C)=O)cc21 (stereo not given in full),20µM*!,nt,7.9µM*!,nt,nt,nt,42µM*,19µM*
O=C(O)Cc1sc(Nc2ccc(Cl)cc2)nc1-c1cccs1,1.3µM*,-14%,?,?,-28%,-4%,59µM*,nt
Clc1ccccc1-c1nnc2sc(CCc3ccccc3)nn12,13µM*,-3%,4.5µM*,1%,?,?,12µM*,nt
CCOc1ccccc1N1CCN(CC(=O)NC(C)c2ccccc2)CC1 (stereo not given),-2%,1%,nt,-14%,-6%,12%,nt,nt
CCn1c(C)c(C)c2cc(C(=O)NCCCN3CCOCC3)ccc21,-3%,nt,nt,-33%,?,6%,nt,nt
Cc1cc(O)c(C2=Nc3ccccc3SC(c3ccc(Cl)cc3)C2)c(=O)o1 (stereo not given),14µM*,8%,?,4%,-9%,31%,53µM*,?
